# CYP2C9 act – CYP2C9 (human) activation; P11712; recombinant CYP2C9, luciferin-H conversion, luminescence; active compounds read high; factor 1 = untreated enzyme, 0 = blocked; activation factor at 5 µM; 96,000 compounds, 1.4% hits;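 active = activation factor of 2 or more for CYP2C9 at a 5 µM dose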;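 note: 0 = sulfaphenazole-blocked wells and 1 = vehicle-only wells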
# Target sequence (P11712 whole entry, looked up): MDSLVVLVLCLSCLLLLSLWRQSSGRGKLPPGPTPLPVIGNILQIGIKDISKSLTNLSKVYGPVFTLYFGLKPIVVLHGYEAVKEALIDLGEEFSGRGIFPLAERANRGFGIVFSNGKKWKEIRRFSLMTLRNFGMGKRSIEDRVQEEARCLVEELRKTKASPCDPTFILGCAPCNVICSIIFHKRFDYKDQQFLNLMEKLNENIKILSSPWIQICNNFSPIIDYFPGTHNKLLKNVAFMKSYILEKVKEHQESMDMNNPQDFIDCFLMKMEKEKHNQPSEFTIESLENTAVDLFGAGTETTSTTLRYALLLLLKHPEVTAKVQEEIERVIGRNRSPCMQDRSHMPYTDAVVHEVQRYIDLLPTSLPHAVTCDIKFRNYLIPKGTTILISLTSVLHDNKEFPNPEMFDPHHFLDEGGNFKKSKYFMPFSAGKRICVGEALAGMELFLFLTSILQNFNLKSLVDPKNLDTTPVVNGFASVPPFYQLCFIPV
# CYP2C19 activ – increases human CYP2C19 enzyme activity; activation factor at 5 µM; 96,000 tested, under 10 active; P33261; recombinant CYP2C19, luciferin-H EGE luminescence; active compounds read high; 0 = fully inhibited enzyme, 1 = untreated enzyme;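 active = activation factor of at least 2 at 5 µM in the primary screen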;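 note: 0 = wells with 2.5 mM tranylcypromine and 1 = vehicle-only wells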
# Cav32 inh – blocks human Cav3.2 T-type calcium channel | 100,000 compounds, 4% hits | Cav3.2-expressing cells, Fluo-4 calcium fluorescence FDSS; active compounds read low | B-score at 10 µM | AID 449739 | O95180;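 active = single-dose well whose peak fluorescence ratio is a statistical outlier from its plate by either plate-standardised score or position-corrected B-score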
# CYP2C19 inhib – blocks human cytochrome P450 2C19; P33261; CYP2C19 Supersomes, luciferin-H EGE luminescence, 30 min; inhibition, % at 5 µM; 96,000 compounds, 21% hits; AID 778;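 active = CYP2C19 inhibition above a set limit at 5 µM in the primary screen, cut at about 50% in these data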;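 note: plate controls were negative control wells for no effect and 2.5 mM tranylcypromine positive control for full effect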
# CYP2C9 inhib – inhibitors of human CYP2C9; inhibition, % at 5 µM; AID 777; P11712; 96,000 compounds, 20% hits; CYP2C9 Supersomes, luciferin-H conversion, luminescence;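 active = blocking of liver enzyme CYP2C9 beyond about 50% at 5 µM, limit read from the data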
# * = called active by the depositor; . = not tested or not shown. An excerpt weighted towards active compounds, which were near 27% of everything screened.
SMILES,CYP2C9 act,CYP2C19 activ,Cav32 inh,CYP2C19 inhib,CYP2C9 inhib
COc1ccccc1-c1cc(C(=O)N2CCN(c3ccccc3OC)CC2)no1,2.7*,0.5,-3,54*,-172
COc1ccc(C2C(C(=O)NCc3ccco3)CCC(=O)N2c2ccc(OC)cc2)cc1 (stereo not drawn),0.9,1,-0.2,5,12
Cc1ccc(Cc2nnc3n(-c4ccccc4)nc(C(=O)c4ccccc4)n3c2=O)cc1,.,.,-2.3,.,.
COC(=O)c1ccc(NC(=O)Cn2nc(SC)n(N)c2=S)cc1,0.9,0.8,.,23,8
Cc1cc2nnc(SC3CCCCN(C(=O)c4ccc(F)cc4)C3=O)n2c2ccccc12 (stereo not drawn),0.7,0.2,.,84*,29
O=S(=O)(/N=C(/Nc1cc(N2CCOCC2)ncn1)c1ccc(F)cc1)c1ccccc1,1.1,1,0.85,2,-13
CN1CCC(=NNC(=O)C(=O)NCc2ccccc2)CC1,1.2,1.1,0.72,-12,-17
Cc1c(NC(=O)C2CCCN2S(=O)(=O)c2ccc(Cl)cc2)c(=O)n(-c2ccccc2)n1C (stereo not drawn),1.2,1.2,0.69,-15,-18
CC1(C)CC(=O)C(C(C2=C(O)CC(C)(C)CC2=O)c2cccc(O)c2)C(=O)C1 (stereo not drawn),1,1.1,0.45,-5,-1
Cn1cc(-c2nnnn2-c2ccc(Cl)cc2)c(C(F)(F)F)n1,0.6,0,.,100*,40
Cc1ccc(S(=O)(=O)NC2=NCN(CCOC(=O)c3ccc([N+](=O)[O-])cc3)CN2)cc1,1,1.2,0.79,-18,-3
CS(=O)(=O)N(CC(=O)NCC1CCCO1)c1cc(Cl)ccc1Cl (stereo not drawn),0.9,0.8,-0.23,24,14
Fc1ccc(Br)cc1C1C=C(c2cccnc2)Nc2ncnn21 (stereo not drawn),0.5,0.1,-3,88*,54*
CCOc1ccc(C2NC(=O)C(C#N)=C(S)N2c2ccc(C)cc2)cc1OC (stereo not drawn),0.5,1,0.05,-1,47
COc1ccc(NC(=O)CSc2nc3ccccc3cc2Cc2ccccc2)cc1,0.7,0.1,-4.2*,85*,33
Cc1noc(C)c1CSc1nnnn1-c1ccc(Cl)cc1,0.4,0,0.5,99*,58*
Cc1ccc2c(c1)c(C)c(C)n2CC(O)Cn1nnc2ccccc21 (stereo not drawn),0.4,0.6,-4.7*,40,64*
Cc1ccc(S(=O)(=O)N(CC(=O)NCc2ccncc2)C2CCCCC2)cc1,0.1,0,0.88,99*,93*
COc1cc(Cn2c(C(=O)O)cc3sccc32)cc(OC)c1OC,0.6,0.3,0.38,71*,41
CC1(OC(=O)c2ccc(Cl)nc2)C(=O)C=C2C=C(c3ccc(C#N)cc3)OC=C2C1=O (stereo not drawn),.,.,0.038,.,.
O=C(CN1CCN(C2CCCCC2)CC1)c1c[nH]c2ccccc12,1.1,0.9,1.1,7,-8
COc1ccccc1-n1c(CNC(=O)c2ccco2)nnc1SCC(=O)Nc1nccs1,0.6,0.8,-0.063,17,42
C[C@H](O)CC1=C[C@H](O)[C@@H](C)OC1=O,.,.,0.69,.,.
COc1cccc(NS(=O)(=O)c2ccc3[nH]cc(C(=O)N(C)Cc4ccco4)c(=O)c3c2)c1,0.3,0.5,-1.2,48,71*
O=S1(=O)CCN2C(Cc3ccc(SC(F)F)cc3)=CSC2=N1,0.9,0.9,0.0088,10,6
SMILES,CYP2C9 act,CYP2C19 activ,Cav32 inh,CYP2C19 inhib,CYP2C9 inhib
CCOC(=O)c1ccc(COc2nc3ccccc3nc2-c2ccccc2NC(C)=O)o1,0.7,0.7,0.4,26,29
O=c1[nH]c(CSc2nnc(-c3ccco3)n2-c2ccccc2)nc2sc3c(c12)CCC3,0.7,0.6,.,38,27
CC(C)OC(=O)CCCN1C(=O)c2ccc(N)cc2C1=O,1.2,0.3,.,74*,-18
CC1=C(C)CS(=O)N(S(=O)(=O)c2ccccc2)C1 (stereo not drawn),0.8,0.8,-7.9*,15,22
Cn1c(Cn2c(=O)sc3ccccc32)nnc1SCC(=O)NC1CCCC1,.,.,0.38,.,.
COc1ccc(C2OC34CCCCC3C(C#N)(C#N)C2(C#N)C(=N)O4)cc1 (stereo not drawn),0.9,0.8,2.5,16,10
COc1ccc(N(C(C)C(=O)N/N=C/c2ccc(OC(C)C)cc2)S(C)(=O)=O)cc1 (stereo not drawn),0.9,0.8,-0.61,22,10
O=S(=O)(c1ccccc1)c1nc(-c2ccco2)oc1NCc1ccco1,0.7,0.5,-0.45,47,29
COc1ccc(N2CCN(CC(=O)Nc3c(C)cc(C)cc3C)CC2)cc1,0.7,0.9,0.98,12,26
CO/N=C(/CNC(=O)c1ccc(Cl)cc1Cl)c1ccc(Cl)cc1,1,0.4,.,62*,5
Cc1cc(C)nc(NCC(O)COc2ccccc2C)n1 (stereo not drawn),0.9,0.1,-1.1,87*,9

# Screening results as filed in PubChem.
